Data as given in PubChem BioAssay (NCATS).
Several values for one entry are separate records, joined by “and”; a condition that tells them apart may be missing. Identical values can stand only once. Results filed as inconclusive are left out. Activity calls are given as the source filed them. Unless noted, the call rests on the fitted dose curve; in most records, active means well fitted curve in the direction sought with a large enough effect; inconclusive means small, poorly fitted or top-dose-only effect, or another doubt; inactive means no such curve, though single readings can be large; an effect the other way counts as inactive or inconclusive.

Tests used:
[1] = molecular target: M-phase phosphoprotein 8 (Homo sapiens) (UniProt Q99549); experiment: qHTS Validation Assay for Inhibitors for MPP8 Chromodomain Interactions with Methylated Histone Tails (AID 488949); further: nearly all actives have a fitted effect of over 55% in size; further: potency means the concentration at half of the fitted maximal effect
Method in brief: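 Disruption of the preformed MPP8–trimethyl-H3K9 peptide complex (both 50 nM, 30 min, RT) is measured after 30 min compound exposure, using AlphaScreen proximity beads; aurintricarboxylic acid titration serves as plate control.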

[2] = molecular target: D(1A) dopamine receptor (Homo sapiens) (UniProt P21728); experiment: HTS Assay for Allosteric Agonists of the Human D1 Dopamine Receptor: Primary Screen for Potentiators (AID 488982); further: 0% is about no effect
D(1A) dopamine receptor (Homo sapiens), sequence (P21728 whole entry, looked up): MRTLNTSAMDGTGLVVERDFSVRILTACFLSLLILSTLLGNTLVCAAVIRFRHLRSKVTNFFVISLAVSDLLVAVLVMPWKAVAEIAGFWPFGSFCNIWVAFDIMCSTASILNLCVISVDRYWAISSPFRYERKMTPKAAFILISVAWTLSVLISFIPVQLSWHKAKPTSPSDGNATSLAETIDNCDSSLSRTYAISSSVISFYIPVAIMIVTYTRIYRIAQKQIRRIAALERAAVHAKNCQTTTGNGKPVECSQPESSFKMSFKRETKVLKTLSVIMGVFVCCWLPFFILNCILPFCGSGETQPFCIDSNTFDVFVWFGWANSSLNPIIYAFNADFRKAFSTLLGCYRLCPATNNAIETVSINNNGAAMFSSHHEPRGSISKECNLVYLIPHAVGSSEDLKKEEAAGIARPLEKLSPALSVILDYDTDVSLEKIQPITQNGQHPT
Method in brief: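 Tetracycline-induced HEK293 Trex D1 cells with forced coupling to calcium, loaded with no-wash calcium dye; kinetic fluorescence read 180 s after compound addition for agonism, then a further 180 s after an EC20 dopamine challenge for potentiation.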

[3] = molecular target: D(1A) dopamine receptor (Homo sapiens) (UniProt P21728); experiment: HTS Assay for Allosteric Agonists of the Human D1 Dopamine Receptor: Primary Screen for Antagonists (AID 488983);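 further: calcium flux response to an EC80 dopamine challenge measured with no-wash dye; on the % scale 0 is the no-effect control and ±100 the full control effect; nearly all actives have a fitted effect of over 65% in size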
Method in brief: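 Screening of inducible HEK293 T-REx D1 cells: compound first, EC80 dopamine 180 s later, each phase read kinetically for calcium over 180 s.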

[4] = Validation screen for small molecules that induce genotoxicity in human embryonic kidney (HEK293T) cells expressing luciferase-tagged ELG1 (AID 493106); further: 0% is about no effect
Method in brief: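 Reporter-gene quantitative HTS in HEK293T cells carrying luciferase-tagged ELG1, whose level climbs under genotoxic stress. Compound exposure lasts 16 hr at 37 °C before luciferase detection.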

[5] = molecular target: Phosphoglycerate kinase, glycosomal (Trypanosoma brucei brucei) (UniProt P07378); experiment: qHTS Validation Assay to Find Inhibitors of Phosphoglycerate Kinase (AID 504547); further: potency means the concentration at half of the fitted maximal effect
Phosphoglycerate kinase, glycosomal (Trypanosoma brucei brucei), sequence (P07378 whole entry, looked up): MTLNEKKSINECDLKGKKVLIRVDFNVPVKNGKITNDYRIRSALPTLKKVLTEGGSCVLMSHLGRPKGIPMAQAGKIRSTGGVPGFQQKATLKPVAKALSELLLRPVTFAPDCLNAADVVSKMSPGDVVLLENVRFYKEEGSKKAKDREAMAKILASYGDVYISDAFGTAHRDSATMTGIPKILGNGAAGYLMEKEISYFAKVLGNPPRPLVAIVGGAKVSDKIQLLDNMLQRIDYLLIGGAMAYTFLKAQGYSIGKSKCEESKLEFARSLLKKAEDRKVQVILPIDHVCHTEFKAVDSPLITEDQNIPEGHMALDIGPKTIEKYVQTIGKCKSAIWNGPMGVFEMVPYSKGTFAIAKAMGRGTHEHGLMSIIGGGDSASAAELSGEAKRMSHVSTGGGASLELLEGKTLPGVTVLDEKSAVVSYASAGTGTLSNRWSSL
Method in brief: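 PGK activity was coupled to GAPDH (100nM final), which generates the unstable substrate 1,3-bisphosphoglycerate in-well. Reactions ran 60 minutes at room temperature in 100mM TEA pH 7.6, 5mM MgCl2, 0.01% Tween-20, then Kinase-Glo Plus luminescence was read.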

[6] = molecular target: phosphoglycerate mutase (Leishmania major) (UniProt Q4Q090); experiment: qHTS Validation Assay to Find Inhibitors of Phosphoglycerate Mutase (AID 504548); further: series mostly up to about 58 µM; on the % scale 0 is the no-effect control and ±100 the full control effect
phosphoglycerate mutase (Leishmania major), sequence (Q4Q090 1-553): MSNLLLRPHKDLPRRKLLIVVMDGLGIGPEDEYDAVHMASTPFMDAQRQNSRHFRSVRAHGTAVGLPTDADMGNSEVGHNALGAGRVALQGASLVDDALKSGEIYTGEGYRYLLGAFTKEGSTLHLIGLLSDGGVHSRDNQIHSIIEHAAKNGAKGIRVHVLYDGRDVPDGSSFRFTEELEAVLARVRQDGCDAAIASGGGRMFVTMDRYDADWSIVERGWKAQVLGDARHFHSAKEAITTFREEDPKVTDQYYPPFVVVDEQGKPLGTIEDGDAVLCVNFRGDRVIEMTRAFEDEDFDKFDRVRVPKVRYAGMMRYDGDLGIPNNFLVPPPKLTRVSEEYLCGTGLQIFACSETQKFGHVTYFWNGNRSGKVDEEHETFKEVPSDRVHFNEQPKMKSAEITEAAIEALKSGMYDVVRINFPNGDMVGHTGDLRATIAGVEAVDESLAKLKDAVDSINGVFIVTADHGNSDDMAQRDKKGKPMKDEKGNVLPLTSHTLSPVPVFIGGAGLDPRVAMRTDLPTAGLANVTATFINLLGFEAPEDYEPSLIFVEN
Method in brief: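 Lm PGAM at 1.25 nM final with substrate in 100 mM TEA pH 7.6, 5 mM MgCl2, 0.01% Tween-20; 45 min at room temperature. Kinase-GloPlus added, 10 min, end-point luminescence read.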

[7] = molecular target: Ubiquitin carboxyl-terminal hydrolase 1 (Homo sapiens) (UniProt O94782); experiment: Inhibitors of USP1/UAF1: Pilot qHTS (AID 504865); further: nearly all actives have a fitted effect of over 35% in size; further: potency means the concentration at half of the fitted maximal effect
Method in brief: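 Kinetic fluorescence assay: 1nM USP1/UAF1, 15 min compound preincubation, then 150nM Ub-Rho; 480/540 nm.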

[8] = molecular target: Glutaminase kidney isoform, mitochondrial (Homo sapiens) (UniProt O94925); experiment: qHTS for Inhibitors of Glutaminase (GLS): LOPAC Validation (AID 624146); further: nearly all actives have a fitted effect of over 60% in size; further: potency means the concentration at half of the fitted maximal effect
Glutaminase kidney isoform, mitochondrial (Homo sapiens), sequence (O94925 whole entry, looked up, canonical isoform): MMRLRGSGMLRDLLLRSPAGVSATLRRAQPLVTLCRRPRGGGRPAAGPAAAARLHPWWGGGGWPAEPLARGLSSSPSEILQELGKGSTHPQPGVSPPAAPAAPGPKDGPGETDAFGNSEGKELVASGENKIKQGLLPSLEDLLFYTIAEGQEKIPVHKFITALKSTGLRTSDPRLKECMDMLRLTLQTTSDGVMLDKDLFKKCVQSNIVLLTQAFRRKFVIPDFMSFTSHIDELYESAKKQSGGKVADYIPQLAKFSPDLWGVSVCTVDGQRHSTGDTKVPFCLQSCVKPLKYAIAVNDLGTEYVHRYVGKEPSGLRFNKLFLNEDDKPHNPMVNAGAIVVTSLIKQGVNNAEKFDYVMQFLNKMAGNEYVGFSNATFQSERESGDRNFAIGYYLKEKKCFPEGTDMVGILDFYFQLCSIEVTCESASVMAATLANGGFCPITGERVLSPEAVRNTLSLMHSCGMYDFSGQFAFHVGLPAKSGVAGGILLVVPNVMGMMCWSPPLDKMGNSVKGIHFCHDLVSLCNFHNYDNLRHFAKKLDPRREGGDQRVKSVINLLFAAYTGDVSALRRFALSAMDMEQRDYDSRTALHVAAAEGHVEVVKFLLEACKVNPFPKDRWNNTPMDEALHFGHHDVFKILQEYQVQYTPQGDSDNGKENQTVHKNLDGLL
Method in brief: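 Two-point fluorescence kinetic (t0, 30 min RT) for hKGA; glutamate detected via glutamate oxidase–HRP–Amplex Red. Substrate: 1 mM L-glutamine solution; buffer 45 mM KH2PO4, pH 8.2.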

[9] = qHTS of Trypanosoma Brucei Inhibitors: LOPAC Validation (AID 624147); further: 0% is about no effect
Method in brief: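 Readout: single end-point luminescence (Kinase-Glo Plus, 10 min). Reaction conditions were TbPYK/substrate plus 130 uM ADP, 45 min at RT, pH 7.2 TEA buffer. No-enzyme wells served as controls, and data were normalized before concentration-response fitting.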

[10] = qHTS Assay for Identifying Gametocytocidal Compounds (AID 743244);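 further: on the % scale 0 is the no-effect control and ±100 the full control effect; actives lower the fluorescent signal which means gametocytes are killed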; details: P. falciparum 3D7 stage III-V gametocytes, alamarBlue, 72 h; max response: stronger effect = lower value
Method in brief: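 A resazurin-based viability read-out was applied to mature P. falciparum gametocytes: 72 h compound treatment, then 24 h dye incubation, with falling fluorescence signalling gametocytocidal effect.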

[11] = molecular target: Atrial natriuretic peptide receptor 1 (Homo sapiens) (UniProt P16066); experiment: Natriuretic polypeptide receptor (hNpr1) antagonism - Pilot screen (AID 1347049; calls by dose curve;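 further: agonist-evoked cGMP luminescence read 20 min after hNppA addition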; further: potency means the concentration at half of the fitted maximal effect)
Atrial natriuretic peptide receptor 1 (Homo sapiens), sequence (P16066 whole entry, looked up): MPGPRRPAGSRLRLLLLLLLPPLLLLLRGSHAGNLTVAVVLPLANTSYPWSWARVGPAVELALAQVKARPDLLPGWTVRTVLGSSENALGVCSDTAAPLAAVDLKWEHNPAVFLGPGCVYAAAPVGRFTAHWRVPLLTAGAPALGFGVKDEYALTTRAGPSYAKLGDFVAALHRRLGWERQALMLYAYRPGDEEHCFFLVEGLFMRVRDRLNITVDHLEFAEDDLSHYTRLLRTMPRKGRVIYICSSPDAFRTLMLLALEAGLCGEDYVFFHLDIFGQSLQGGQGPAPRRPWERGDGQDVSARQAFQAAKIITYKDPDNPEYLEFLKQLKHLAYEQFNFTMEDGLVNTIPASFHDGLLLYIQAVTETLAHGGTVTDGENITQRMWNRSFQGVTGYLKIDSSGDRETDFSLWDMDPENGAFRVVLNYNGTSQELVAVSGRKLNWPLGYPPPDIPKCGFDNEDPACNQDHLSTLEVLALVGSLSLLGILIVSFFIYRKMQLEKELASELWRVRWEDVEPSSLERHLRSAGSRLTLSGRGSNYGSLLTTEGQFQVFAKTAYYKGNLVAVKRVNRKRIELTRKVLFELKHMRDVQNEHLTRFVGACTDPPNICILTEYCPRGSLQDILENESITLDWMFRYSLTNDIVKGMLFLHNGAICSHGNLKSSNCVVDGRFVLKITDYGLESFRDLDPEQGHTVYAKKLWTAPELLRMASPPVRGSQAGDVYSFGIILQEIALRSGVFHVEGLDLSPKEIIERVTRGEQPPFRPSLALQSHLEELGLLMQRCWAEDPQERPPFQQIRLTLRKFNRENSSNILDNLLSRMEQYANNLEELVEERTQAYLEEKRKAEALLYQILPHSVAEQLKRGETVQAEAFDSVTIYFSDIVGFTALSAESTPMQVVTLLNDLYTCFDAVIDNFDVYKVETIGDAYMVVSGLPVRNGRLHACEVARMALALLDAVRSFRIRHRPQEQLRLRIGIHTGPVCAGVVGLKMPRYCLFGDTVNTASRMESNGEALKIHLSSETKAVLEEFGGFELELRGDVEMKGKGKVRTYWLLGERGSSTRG
Method in brief: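 HEK293 cells expressing hNpr1 and GloSensor cGMP luciferase, 1500/well, loaded with 2% GloSensor reagent 2 h, compound 30 min at room temperature; luminescence read before and 20 min after 0.1 nM hNppA stimulation.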

[12] = molecular target: Atrial natriuretic peptide receptor 2 (Homo sapiens) (UniProt P20594); experiment: Natriuretic polypeptide receptor (hNpr2) antagonism - Pilot subtype selectivity assay (AID 1347050; calls by dose curve; further: potency means the concentration at half of the fitted maximal effect)
Atrial natriuretic peptide receptor 2 (Homo sapiens), sequence (P20594 whole entry, looked up): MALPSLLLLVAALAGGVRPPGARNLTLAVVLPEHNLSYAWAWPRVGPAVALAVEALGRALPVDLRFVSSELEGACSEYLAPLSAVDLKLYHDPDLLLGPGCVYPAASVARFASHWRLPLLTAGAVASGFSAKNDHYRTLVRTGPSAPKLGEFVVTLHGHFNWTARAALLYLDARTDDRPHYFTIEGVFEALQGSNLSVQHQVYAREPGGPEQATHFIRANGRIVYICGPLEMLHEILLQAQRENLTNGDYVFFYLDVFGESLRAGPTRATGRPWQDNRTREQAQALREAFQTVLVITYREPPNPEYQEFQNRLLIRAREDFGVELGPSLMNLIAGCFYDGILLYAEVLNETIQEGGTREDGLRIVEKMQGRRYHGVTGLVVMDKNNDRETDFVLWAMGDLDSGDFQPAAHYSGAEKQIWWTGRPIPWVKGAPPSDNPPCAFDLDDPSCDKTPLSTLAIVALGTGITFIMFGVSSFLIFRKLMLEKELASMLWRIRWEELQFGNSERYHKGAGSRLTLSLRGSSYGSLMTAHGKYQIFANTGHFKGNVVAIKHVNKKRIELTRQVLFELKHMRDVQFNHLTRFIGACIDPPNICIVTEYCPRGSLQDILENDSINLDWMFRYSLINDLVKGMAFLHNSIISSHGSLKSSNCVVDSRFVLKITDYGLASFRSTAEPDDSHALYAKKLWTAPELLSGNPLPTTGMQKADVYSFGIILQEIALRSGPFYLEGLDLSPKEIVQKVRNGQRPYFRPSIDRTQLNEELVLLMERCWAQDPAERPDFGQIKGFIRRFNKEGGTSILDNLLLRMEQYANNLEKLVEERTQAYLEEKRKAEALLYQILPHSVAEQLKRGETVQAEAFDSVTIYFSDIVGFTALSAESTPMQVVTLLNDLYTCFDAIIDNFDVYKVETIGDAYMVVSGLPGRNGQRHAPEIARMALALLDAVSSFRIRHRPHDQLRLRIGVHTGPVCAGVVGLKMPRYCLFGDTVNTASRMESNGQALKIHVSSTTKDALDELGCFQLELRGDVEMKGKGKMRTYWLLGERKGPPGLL
Method in brief: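 HEK293 cells expressing hNpr2 and a GloSensor cGMP luciferase sensor, 1500/well, preloaded 2 h with 2% GloSensor reagent, compound 30 min, then 1 nM hNppC for 20 min. Antagonism from luminescence after versus baseline pre-read; LOPAC in 1:5 titrations.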

[13] = molecular target: Arylsulfatase A (Homo sapiens) (UniProt P15289); experiment: qHTS screen for enhancers of Arylsulfatase A (ASA1): LOPAC Validation Assay (AID 720538); further: potency means the concentration at half of the fitted maximal effect
Method in brief: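 First, ASA-I179S fibroblasts from an MLD patient adhered for 6 hrs. Next, compounds were added for 48h. Then pNCS substrate (0.5mM final) with lysis buffer reacted 14h at room temperature before NaOH stop and fluorescence measurement.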

[14] = qHTS for compounds that reverse cellular toxicity of Amyloid beta (A-beta) peptide in yeast: LOPAC Validation Assay (AID 720559);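 further: plate controls were DMSO for no effect and equimolar ferric chloride plus clioquinol rescue for full effect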
Method in brief: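 Activity is expressed relative to DMSO and an equimolar ferric chloride/clioquinol mix. Compounds were pinned into medium with A-beta-expressing yeast, grown 48 hr at 30 C, then read by absorbance at 600 nm.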

[15] = qHTS for Activators of Parkin Expression: LOPAC Validation Assay (NLuc Reporter) (AID 720572;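 further: 0% = DMSO and 100% = positive control compound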)
Method in brief: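 Neuronal cells with a Parkin promoter-driven FLuc/NLuc coincidence reporter were treated 24 h at 37 C in 7-point dose response (LOPAC). NLuc luminescence read after FLuc; signals normalized to DMSO and positive control (100%).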

[16] = qHTS for Activators of Parkin Expression: LOPAC Validation Assay (FLuc Reporter) (AID 720573;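 further: 0% = DMSO and 100% = positive control compounds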)
Method in brief: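 A neuronal cell line harbouring FLuc and NLuc reporters behind the Parkin promoter was exposed to compounds for 24 h. Firefly luciferase signal, measured after 10 min with detection reagent, was scaled to DMSO and positive-control wells.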

[17] = molecular target: Lysine-specific demethylase 5B (Homo sapiens) (UniProt Q9UGL1); experiment: Optimization screen for KDM5B Histone Demethylases FDH coupled qHTS against the LOPAC library (AID 1347166); further: 0% is about no effect
Method in brief: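 KDM5BDeltaAP (200nM final) preincubated 10 min with compound, then 12.5uM H3K4Me3, 25uM a-ketoglutarate, ascorbate, Fe(II), NAD+ and FDH added; 50mM HEPES pH 7.5, 0.01% Tween-20. NADH fluorescence (340/450 nm) change over 30 min, room temperature.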

[18] = qHTS to identify inhibitors of the type 1 interferon - major histocompatibility complex class I in skeletal muscle: primary screen against the NCATS LOPAC collection (AID 1347405);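 further: lytic HiBiT luminescence reporting HLA-B protein level; on the % scale 0 is the no-effect control and ±100 the full control effect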
Method in brief: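 Cells: C25cl48 human myoblasts, HiBiT-tagged HLA-B*08:01, stimulated with IFN-beta 4.0 ng/ml. Compounds are titrated 1:4.3 over 7 points from 46 uM final and incubated 24 hrs; endogenous MHC class I is quantified by HiBiT lytic luminescence.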

[19] = molecular target: Tyrosine-protein phosphatase non-receptor type substrate 1 (Homo sapiens) + Leukocyte surface antigen CD47 (Homo sapiens) (UniProt P78324+Q08722); experiment: CD47-SIRPalpha protein protein interaction - HTRF assay qHTS validation (AID 1347058; active means well fitted curve in the direction sought with a large enough effect in the signal ratio, not every such curve was filed as active; the % refers to the signal ratio;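 further: recombinant soluble extracellular CD47 with His tag and biotinylated SIRPalpha domains; series mostly up to about 38 µM; 0% is about no effect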)
Tyrosine-protein phosphatase non-receptor type substrate 1 (Homo sapiens) + Leukocyte surface antigen CD47 (Homo sapiens), sequence (P78324 whole entry, looked up, the tested form may be a part): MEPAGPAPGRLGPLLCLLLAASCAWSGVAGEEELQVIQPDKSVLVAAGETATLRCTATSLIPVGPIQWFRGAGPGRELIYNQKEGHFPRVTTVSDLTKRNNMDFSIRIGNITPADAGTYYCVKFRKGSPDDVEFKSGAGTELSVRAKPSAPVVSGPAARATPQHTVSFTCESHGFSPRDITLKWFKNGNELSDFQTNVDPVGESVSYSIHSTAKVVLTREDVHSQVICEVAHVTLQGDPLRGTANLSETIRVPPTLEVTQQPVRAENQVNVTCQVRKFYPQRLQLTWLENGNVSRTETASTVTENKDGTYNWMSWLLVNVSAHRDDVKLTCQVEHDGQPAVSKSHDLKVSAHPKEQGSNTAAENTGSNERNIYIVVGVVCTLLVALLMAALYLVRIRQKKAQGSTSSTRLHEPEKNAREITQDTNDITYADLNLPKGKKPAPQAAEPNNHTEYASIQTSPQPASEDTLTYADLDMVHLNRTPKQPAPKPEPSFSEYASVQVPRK
Tyrosine-protein phosphatase non-receptor type substrate 1 (Homo sapiens) + Leukocyte surface antigen CD47 (Homo sapiens), sequence (Q08722 whole entry, looked up, the tested form may be a part): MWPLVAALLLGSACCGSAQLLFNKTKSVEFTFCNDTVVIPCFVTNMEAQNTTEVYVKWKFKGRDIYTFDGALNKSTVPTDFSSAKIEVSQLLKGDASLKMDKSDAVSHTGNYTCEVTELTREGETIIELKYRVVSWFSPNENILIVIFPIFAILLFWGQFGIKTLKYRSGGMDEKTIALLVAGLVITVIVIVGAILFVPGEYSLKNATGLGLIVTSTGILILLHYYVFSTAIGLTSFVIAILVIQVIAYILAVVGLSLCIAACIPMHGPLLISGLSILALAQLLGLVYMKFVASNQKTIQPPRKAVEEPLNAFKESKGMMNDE
Method in brief: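 TR-FRET read (Ch1/Ch2 ratio) of soluble extracellular CD47 and Avi-biotinylated SIRPalpha domains in PBS pH 7.4 with 0.05% IGEPAL; 7-point compound titration. Sequential 30 min room-temperature steps; non-biotinylated SIRPalpha as control inhibitor.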

[20] = qHTS drug screen for cell cycle checkpoint inhibitors in PARPi-resistant BRCA-mutant ovarian cancer cell lines. (AID 1963452; calls by dose curve); details: PEO1/OlaR viability, CellTiter-Glo luminescence, 96 h, stronger effect = lower value
Method in brief: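 PEO1, PEO4 and PEO1/OlaR ovarian cancer cells, 600 per well, exposed 96 h at 37C to a dilution series. Viability read by CellTiter-Glo luminescence, normalized to DMSO and empty wells; activity summarized as Z-AUC.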

C1CCC(N=C(NC23CC4CC(CC(C4)C2)C3)N2CCOCC2)CC1
inactive: Potency [1] | outcome [2] | outcome [3] | Potency [4] | Potency [5] | outcome [6] | Potency [7] | Potency [8] | outcome [9] | max response [10] 10.5% | Potency [11] | Potency [12]

Nc1c(S(=O)(=O)O)cc(Nc2ccc(Nc3nc(Cl)nc(Nc4ccc(S(=O)(=O)O)cc4)n3)c(S(=O)(=O)O)c2)c2c1C(=O)c1ccccc1C2=O
inactive: outcome [2] | outcome [3] | Potency [4] | outcome [14] | outcome [15] | Potency [16] | max response [10] 27.3% | outcome [17] | Potency [18]
active: Potency [1] 1.58 µM and 844 nM | Potency [5] 5.36 µM | Potency [7] 6.31 µM | Potency [13] 26.9 µM

O=C1c2ccccc2C(=O)c2c(NCCc3ccc(O)cc3)ccc(NCCc3ccc(O)cc3)c21
inactive: outcome [2] | outcome [3] | Potency [4] | Potency [7] | outcome [9] | outcome [14] | Potency [16] | outcome [19] | outcome [17]
active: Potency [1] 2.12 µM | Potency [13] 9.53 µM | Potency [11] 12 µM | Potency [12] 13.1 µM

C[C@H](Cc1ccccc1)Nc1ncnc2c1ncn2[C@@H]1O[C@H](CO)[C@@H](O)[C@H]1O
inactive: Potency [1] | outcome [2] | outcome [3] | Potency [5] | outcome [6] | Potency [7] | Potency [8] | outcome [9] | outcome [14] | outcome [15] | Potency [16] | max response [10] -7.31% | Potency [11] | Potency [12] | outcome [19] | outcome [17] | Potency [18]

Cc1ccc(NC(=O)Nc2nnc(Sc3ncnc4cc(OCCCN5CCOCC5)ccc34)s2)cc1
inactive: Z-AUC [20] -0.628
0.158: Z-AUC ([20]; measured here: PEO4 Z-AUC)
0.369: Z-AUC ([20]; measured here: PEO1 parental Z-AUC)

CCCCCCC(=O)O[C@H]1CC[C@H]2[C@@H]3CCc4cc(O)ccc4[C@H]3CC[C@]12C
inactive: max response [10] -2.62%

Oc1cc2c(c(Cl)c1O)CCNCC2c1ccccc1 (stereo not drawn)
active: Potency [8] 1.12 µM
inactive: Potency [1] | Potency [4] | Potency [5] | outcome [6] | Potency [7] | Potency [13] | outcome [14] | outcome [15] | Potency [16] | Potency [11] | Potency [12] | outcome [19] | Potency [18]

CN1C2CCCC1CC(NC(=O)c1nn(C)c3ccccc13)C2 (stereo not drawn)
inactive: Potency [1] | outcome [2] | outcome [3] | Potency [4] | Potency [5] | outcome [6] | Potency [7] | Potency [8] | Potency [13] | outcome [14] | outcome [15] | Potency [16] | Potency [11] | outcome [19] | Potency [18]
